Screening data: PubChem BioAssay, National Center for Advancing Translational Sciences (NCATS)
Rab9 promoter act: qHTS Assay for Rab9 Promoter Activators. Huh7 Rab9 promoter-luciferase reporter, luminescence, 24 h. AID 485297, 2010. 320,000 compounds, 2.8% hits. Potency, µM (series often up to 9.22 µM), usual class: activators; also: nearly all actives have a fitted effect of over 60% in size
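Luminescence read-out: Huh7 cells stably expressing Rab9-luciferase, treated 24 h with compound at 37 °C, then lysed with luciferase reagent for 10 min at ambient before reading.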
ELG1 genotox: qHTS screen for small molecules that induce genotoxicity in human embryonic kidney (HEK293T) cells expressing luciferase-tagged ELG1 | HEK293T ELG1-luciferase reporter, luminescence, 16 h | 330,000 compounds, 1.3% hits | AID 504466, 2011 | Potency, µM (series often up to 46 µM), usual class: activators; also: nearly all actives have a fitted effect of over 60% in size
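DMSO vehicle served as control against compound-treated ELG1-luciferase HEK293T cells; exposure lasted 16 hr at 37 °C and 5% CO2, followed by ONE-Glo luminescence detection after 30 min.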
FLuc counter: qHTS profiling assay for firefly luciferase inhibitor/activator using purifed enzyme and Km concentrations of substrates (counterscreen for miR-21 project). Luciferin 4-monooxygenase (Photinus pyralis), P08659. AID 588342, 2011. Potency, µM (doses to about 57.5 µM), usual class: inhibitors. purified FLuc, Km substrates, luminescence inhibition. 360,000 compounds, 6.9% hits; also: nearly all actives have a fitted effect of over 55% in size
Target sequence (P08659 whole entry, looked up): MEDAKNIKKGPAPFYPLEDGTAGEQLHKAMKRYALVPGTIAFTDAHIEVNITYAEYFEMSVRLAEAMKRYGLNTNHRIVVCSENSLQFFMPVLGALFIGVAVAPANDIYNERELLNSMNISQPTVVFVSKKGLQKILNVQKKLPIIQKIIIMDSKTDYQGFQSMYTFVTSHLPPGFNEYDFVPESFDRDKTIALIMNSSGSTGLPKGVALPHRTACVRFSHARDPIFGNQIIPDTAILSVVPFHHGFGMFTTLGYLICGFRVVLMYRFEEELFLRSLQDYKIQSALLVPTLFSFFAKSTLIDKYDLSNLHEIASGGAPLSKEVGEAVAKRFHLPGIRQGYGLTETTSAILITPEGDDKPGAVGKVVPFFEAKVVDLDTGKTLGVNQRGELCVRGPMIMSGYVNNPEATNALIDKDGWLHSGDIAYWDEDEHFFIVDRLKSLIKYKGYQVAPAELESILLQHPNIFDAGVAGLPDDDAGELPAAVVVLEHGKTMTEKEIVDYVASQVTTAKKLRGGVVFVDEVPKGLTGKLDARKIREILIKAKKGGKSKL
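Purified P. pyralis luciferase, 10 nM final, with Km-level 10 uM D-luciferin and 10 uM ATP in 50 mM Tris acetate pH 7.5, 10 mM Mg acetate, 0.01% Tween-20, 0.05% BSA; 6-point qHTS titration about 60 µM downward; luminescence read.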
KinaseGlo FLuc: Counterscreen for Luciferase (Kinase-Glo TM) Inhibition; Kinase-Glo luciferase, ATP luminescence, 8 min; 200,000 compounds, 0.28% hits; Potency, µM (top dose mostly 38.3 µM), hits mostly inhibitors; Luciferin 4-monooxygenase (Photuris pensylvanica), Q27757; also: nearly all actives have a fitted effect of over 60% in size
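Inhibition of Kinase-Glo luciferase light generation was assessed at 10 uM ATP in pH 7.2 imidazole buffer, with luminescence measured after eight minutes at ambient temperature.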
SMN2 splice enh: qHTS Assay for Enhancers of SMN2 Splice Variant Expression; HEK293 SMN2-luciferase splicing reporter, luminescence, 30-36 h; Potency, µM (series often up to 46.1 µM), hits mostly activators; 210,000 compounds, 2.8% hits; also: nearly all actives have a fitted effect of over 55% in size
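HEK293 cells carry an SMN2 minigene-luciferase reporter in which exon 7 inclusion puts luciferase in frame. Cells were seeded at 2000 cells/well, attached for 10-12 hours, then exposed to compounds for 30-36 hours at 37C before ONE-Glo luminescence.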
NPC1 promoter act: qHTS Assay for NPC1 Promoter Activators. AID 485313, 2010. 320,000 compounds, 2.4% hits. Huh7 NPC1 promoter luciferase reporter, 24 h. Potency, µM (series often up to 9.22 µM), hits mostly activators; also: nearly all actives have a fitted effect of over 60% in size
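Stable NPC1-promoter luciferase Huh7 line; cpd (DMSO) 24 h, 37 °C, 5% CO2; Amplite luciferase reagent 10 min RT; luminescence readout. qHTS format.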
Each line names hits and unclear results; the compound was inactive in the other large screens. Sampled rows, rich in hits. Any-hit rate of the full collection: about 7.3%. Calls follow the shape of the dose curve; as a rule, active = well fitted curve in the direction sought with a large enough effect; inconclusive = small, poorly fitted or top-dose-only effect, or another doubt; inactive = no such curve, though single readings can be large; an effect the other way counts as inactive or inconclusive.

COC(=O)c1cc(/C=C/c2ccccc2)[nH]n1	Rab9 promoter act inconclusive, FLuc counter 17µM, NPC1 promoter act inconclusive (no result: KinaseGlo FLuc, SMN2 splice enh)
Cc1csc2ncc(C(=O)NCCc3ccccc3)c(=O)n12	Rab9 promoter act inconclusive, ELG1 genotox 21µM, FLuc counter inconclusive, SMN2 splice enh inconclusive, NPC1 promoter act inconclusive
O=C(CN1C(=O)c2ccccc2S1(=O)=O)c1ccccc1F	Rab9 promoter act inconclusive, FLuc counter 11µM, NPC1 promoter act inconclusive (no result: KinaseGlo FLuc, SMN2 splice enh)
O=C(c1ccco1)N1CCN(c2ccnc3cc(Cl)ccc23)CC1	none
COc1ccc(-c2cc(-c3cc(OC)ccc3O)[nH]n2)cc1	Rab9 promoter act inconclusive, ELG1 genotox 9.2µM, FLuc counter 23.9µM, SMN2 splice enh inconclusive, NPC1 promoter act inconclusive
Cc1ccc(C)n1-c1ccc(N2CCOCC2)nc1	ELG1 genotox inconclusive, SMN2 splice enh 14.1µM
COc1cccc(-c2nc3ccc([N+](=O)[O-])cc3o2)c1	Rab9 promoter act 2.24µM, ELG1 genotox inconclusive, FLuc counter 1.51µM, KinaseGlo FLuc inconclusive, SMN2 splice enh 15.8µM, NPC1 promoter act inconclusive
O=C(CCc1nnc2n(Cc3ccccc3Cl)c(=O)c3ccccc3n12)Nc1ccc(F)cc1	none (no result: Rab9 promoter act, ELG1 genotox, KinaseGlo FLuc, NPC1 promoter act)
C=CCOc1ccc(/C=C2\C(=N)N3N=C(S(=O)(=O)CC)SC3=NC2=O)cc1OC	FLuc counter 9.5µM
CCOC(=O)c1c[nH]c2ccc3ccccc3c2c1=O	FLuc counter inconclusive (no result: KinaseGlo FLuc, SMN2 splice enh)
O=C(CC(Nc1ccccc1Cl)C(=O)OCC(=O)c1cccs1)c1ccccc1 (stereo unspecified)	ELG1 genotox inconclusive
CC(C)Sc1nc(N)nc(-c2cccs2)c1C#N	Rab9 promoter act 2.8µM, ELG1 genotox inconclusive, FLuc counter 17µM, SMN2 splice enh 18µM, NPC1 promoter act inconclusive
O=C(Nc1cccc(-c2nc3cccnc3s2)c1)c1cccnc1Cl	FLuc counter 17µM (no result: KinaseGlo FLuc, SMN2 splice enh)
COCCn1c(SCc2ccc(C(=O)OC)o2)nc2cc(Cl)ccc2c1=O	Rab9 promoter act 3.5µM
CCc1ccc(C2c3c(-c4ccccc4O)n[nH]c3C(=O)N2Cc2cccnc2)cc1 (stereo unspecified)	none (no result: Rab9 promoter act, ELG1 genotox, KinaseGlo FLuc, NPC1 promoter act)
Cc1cccc(C)c1OCCn1c(C2CC(=O)N(Cc3ccc(F)cc3)C2)nc2ccccc21 (stereo unspecified)	none (no result: Rab9 promoter act, ELG1 genotox, KinaseGlo FLuc, SMN2 splice enh, NPC1 promoter act)
Cc1[nH]nc(Nc2ccc(C(C)C)cc2)c1[N+](=O)[O-]	Rab9 promoter act 3.55µM, ELG1 genotox inconclusive, FLuc counter 9.53µM, NPC1 promoter act 3.55µM (no result: KinaseGlo FLuc, SMN2 splice enh)
COc1ccc(CC(=O)Nc2ccc(F)c(Cl)c2)cc1S(=O)(=O)N1CCOCC1	none (no result: KinaseGlo FLuc, SMN2 splice enh)
COc1ccc(NC(=O)C2(S(=O)(=O)c3ccc(C)cc3)CC2)c(OC)c1	none (no result: Rab9 promoter act, ELG1 genotox, KinaseGlo FLuc, NPC1 promoter act)
Cc1cccc(-n2nnc(C(=O)Nc3ccc(F)cc3)c2N)c1	Rab9 promoter act 2.8µM, FLuc counter 6µM, SMN2 splice enh 10µM, NPC1 promoter act 1.6µM
CCOC(=O)C1=C(C)N(c2ccccc2)C(=O)/C1=C\c1ccc(O)c(OC)c1	FLuc counter inconclusive (no result: KinaseGlo FLuc, SMN2 splice enh)
O=C(CNC(=O)c1ccc(Br)o1)Nc1ccc(N2CCCCCC2)cc1	FLuc counter inconclusive (no result: KinaseGlo FLuc, SMN2 splice enh)
CC(C)(C)C(=O)Nc1ccc(-c2cn3ccsc3n2)cc1	Rab9 promoter act 0.126µM, ELG1 genotox inconclusive, FLuc counter 0.536µM, KinaseGlo FLuc inconclusive, SMN2 splice enh inconclusive, NPC1 promoter act 0.282µM
COC(=O)CN1C(=O)CSc2ccc(S(=O)(=O)N3CCOCC3)cc21	none (no result: Rab9 promoter act, ELG1 genotox, KinaseGlo FLuc, SMN2 splice enh, NPC1 promoter act)
COc1cccc(/C=C2\Oc3cc(OCC(=O)N4CCC[C@H]4C(=O)O)ccc3C2=O)c1	FLuc counter 2.7µM (no result: KinaseGlo FLuc, SMN2 splice enh)
COc1ccccc1NC(CC(=O)c1ccccc1)C(=O)OCC(=O)c1ccc(C)c(C)c1 (stereo unspecified)	ELG1 genotox 2.06µM, FLuc counter 3.01µM, SMN2 splice enh 8.91µM
COc1ccc(NC(=O)c2onc(C)c2Cl)cc1	Rab9 promoter act 3.2µM, ELG1 genotox inconclusive, FLuc counter 15µM, NPC1 promoter act 3.5µM (no result: KinaseGlo FLuc, SMN2 splice enh)
Cc1ccc(N2CCN(c3nc4ccc(C)cc4n4nnnc34)CC2)c(C)c1	none (no result: Rab9 promoter act, ELG1 genotox, KinaseGlo FLuc, SMN2 splice enh, NPC1 promoter act)
Cc1ccc(Nc2nc3ccccc3s2)cc1	Rab9 promoter act 0.71µM, ELG1 genotox 7.3µM, FLuc counter 0.85µM, SMN2 splice enh 2.8µM, NPC1 promoter act 1µM
O=C(O)c1cccc(S(=O)(=O)Nc2ccc(OCc3ccccc3)cc2)c1	none (no result: KinaseGlo FLuc, SMN2 splice enh)
Cc1ccccc1NC(=O)n1ncc2cc(Cl)ccc21	FLuc counter 21.3µM (no result: KinaseGlo FLuc, SMN2 splice enh)
